Measured values as given in PubChem BioAssay.
Calls of active or inactive are those of the source.

How the values were obtained:
[1] = test system: Plasmodium falciparum Sir2 (PF13_0152, Sir2A); test: Plasmodium falciparum Sir2A binding compounds – biochemical, small-molecule microarray, 635 nm fluorescence, primary screen (AID 1098); conditions: fluorescence 635 nm, higher = more signal;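 also: score merges spot fluorescence intensity with its signal-to-noise ratio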
[2] = probe aDKK1 binding to arrayed compounds – biochemical, biotinylated probe, 635/667 nm fluorescence, primary screen (AID 1099); conditions: small-molecule microarray, higher = more signal;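 also: score merges 667nm spot fluorescence with signal to noise across triplicate slides; reference of the scale not given here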
[3] = probe aCHRDL2 binding to arrayed compounds – biochemical, biotinylated probe, 635/667 nm fluorescence, primary screen (AID 1100); conditions: small-molecule microarray, higher = more signal
[4] = change in splice reporter luminescence, either direction, cell-based, HEK293, spliceosome inhibition project, primary screen (AID 1101); conditions: HEK293 splicing luciferase reporter, 24 h, higher = more signal, called active from +8 up or from −8 down;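 also: HEK293 cells carrying a splicing-competent luciferase reporter gene; test concentration not given here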
[5] = biological target: Fibroblast growth factor 10 (Homo sapiens) (UniProt O15520); test: compounds binding fibroblast growth factor 10 – biochemical, small-molecule microarray, 635 nm fluorescence, primary screen (AID 1102); conditions: FGF10 binding, fluorescence 635 nm, higher = more signal
[6] = test system: glycogen synthase kinase-3 (GSK3A per assay name; protocol says GSK3B); test: compounds binding glycogen synthase kinase-3 – biochemical, small-molecule microarray, 635 nm fluorescence, GSK3A, primary screen (AID 1103); conditions: fluorescence 635 nm, higher = more signal; also: the record names both GSK3A and GSK3B
[7] = biological target: Epidermal growth factor receptor (Homo sapiens) (UniProt P00533); test: compounds binding epidermal growth factor receptor – biochemical, small-molecule microarray, 635 nm fluorescence, primary screen (AID 1104); conditions: EGFR binding, higher = more signal;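 also: score merges 667 nm emission intensity with spot signal to noise over triplicate slides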
[8] = biological target: Follistatin-related protein 3 (Homo sapiens) (UniProt O95633); test: compounds binding follistatin-related protein 3 – biochemical, small-molecule microarray, 635 nm fluorescence, primary screen (AID 1105); conditions: FSTL3 binding, higher = more signal;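 also: score merges emission near 667 nm and signal to noise per printed spot across three slides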
[9] = biological target: Dickkopf-related protein 1 (Homo sapiens) (UniProt O94907); test: small molecules binding DKK1 protein – biochemical, small-molecule microarray, 635 nm fluorescence scan, primary screen (AID 1106); conditions: higher = more signal;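 also: score merges emission near 667 nm with signal to noise over three replicate slides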
[10] = test system: Inhibin beta A chain (activin A); test: small molecules binding activin A – biochemical, small-molecule microarray, 635 nm fluorescence scan, primary screen (AID 1107); conditions: INHBA, higher = more signal;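 also: mouse activin A protein probed at 4.33 µg/mL on printed slides; score merges bound-protein fluorescence near 667 nm with spot signal-to-noise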

Chain of Follistatin-related protein 3 (Homo sapiens) (O95633 whole entry, looked up): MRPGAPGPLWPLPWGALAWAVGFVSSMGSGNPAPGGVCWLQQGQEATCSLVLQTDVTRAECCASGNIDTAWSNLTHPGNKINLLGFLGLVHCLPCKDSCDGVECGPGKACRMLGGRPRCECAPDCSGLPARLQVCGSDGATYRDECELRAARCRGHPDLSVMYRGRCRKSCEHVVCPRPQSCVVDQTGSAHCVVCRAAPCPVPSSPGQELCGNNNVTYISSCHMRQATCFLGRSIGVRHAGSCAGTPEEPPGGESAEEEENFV
Chain of Fibroblast growth factor 10 (Homo sapiens) (O15520 whole entry, looked up): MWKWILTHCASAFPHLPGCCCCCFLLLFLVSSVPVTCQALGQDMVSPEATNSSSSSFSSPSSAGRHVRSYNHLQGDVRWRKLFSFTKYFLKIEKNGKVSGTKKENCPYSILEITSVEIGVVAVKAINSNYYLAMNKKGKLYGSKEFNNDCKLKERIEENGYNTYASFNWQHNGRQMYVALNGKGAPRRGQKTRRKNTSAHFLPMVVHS
Chain of Dickkopf-related protein 1 (Homo sapiens) (O94907 whole entry, looked up): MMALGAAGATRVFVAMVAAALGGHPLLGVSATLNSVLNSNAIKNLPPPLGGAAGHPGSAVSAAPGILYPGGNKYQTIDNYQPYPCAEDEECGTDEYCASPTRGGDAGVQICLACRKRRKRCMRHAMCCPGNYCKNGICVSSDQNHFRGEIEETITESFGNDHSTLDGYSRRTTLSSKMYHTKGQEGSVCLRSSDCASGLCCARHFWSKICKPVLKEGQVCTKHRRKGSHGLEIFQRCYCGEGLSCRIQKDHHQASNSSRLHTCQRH
Chain of Epidermal growth factor receptor (Homo sapiens) (P00533 whole entry, looked up): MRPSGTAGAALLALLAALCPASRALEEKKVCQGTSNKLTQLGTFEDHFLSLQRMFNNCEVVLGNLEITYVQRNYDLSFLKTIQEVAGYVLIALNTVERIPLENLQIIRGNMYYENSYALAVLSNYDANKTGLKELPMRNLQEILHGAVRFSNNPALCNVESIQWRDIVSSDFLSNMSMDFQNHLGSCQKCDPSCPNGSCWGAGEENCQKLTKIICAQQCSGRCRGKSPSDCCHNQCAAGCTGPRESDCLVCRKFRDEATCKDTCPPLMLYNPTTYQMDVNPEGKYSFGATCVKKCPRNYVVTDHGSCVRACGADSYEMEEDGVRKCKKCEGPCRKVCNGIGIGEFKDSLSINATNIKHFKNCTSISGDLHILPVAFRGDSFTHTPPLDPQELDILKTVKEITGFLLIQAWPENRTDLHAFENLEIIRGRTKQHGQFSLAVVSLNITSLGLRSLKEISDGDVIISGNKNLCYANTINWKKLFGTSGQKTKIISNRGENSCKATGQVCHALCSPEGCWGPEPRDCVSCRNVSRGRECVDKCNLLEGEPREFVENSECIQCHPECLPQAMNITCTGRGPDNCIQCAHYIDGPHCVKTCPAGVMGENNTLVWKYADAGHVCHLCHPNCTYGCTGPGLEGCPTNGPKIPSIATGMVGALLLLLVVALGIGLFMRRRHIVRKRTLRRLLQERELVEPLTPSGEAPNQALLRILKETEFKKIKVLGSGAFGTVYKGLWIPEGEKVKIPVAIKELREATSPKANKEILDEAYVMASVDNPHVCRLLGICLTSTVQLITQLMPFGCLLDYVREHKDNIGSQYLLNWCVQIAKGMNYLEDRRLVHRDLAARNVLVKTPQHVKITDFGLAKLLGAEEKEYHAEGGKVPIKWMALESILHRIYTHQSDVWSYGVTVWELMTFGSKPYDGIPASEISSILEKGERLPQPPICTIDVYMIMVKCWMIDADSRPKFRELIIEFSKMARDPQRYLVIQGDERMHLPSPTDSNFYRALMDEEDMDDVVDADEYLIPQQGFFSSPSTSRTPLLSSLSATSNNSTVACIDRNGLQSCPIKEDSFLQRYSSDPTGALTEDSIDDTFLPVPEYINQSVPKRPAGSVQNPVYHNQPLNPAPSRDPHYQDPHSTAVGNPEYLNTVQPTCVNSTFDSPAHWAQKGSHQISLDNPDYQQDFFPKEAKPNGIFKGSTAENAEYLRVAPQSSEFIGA

Structure (SMILES)	composite z-score [1]	composite z-score [2]	composite z-score [3]	z-score [4]	composite z-score [5]	composite z-score [6]	composite z-score [7]	composite z-score [8]	composite z-score [9]	composite z-score [10]
COCCOC(=O)N1C(=O)[C@@]2(c3cc(C#CCCO)ccc31)[C@H](c1ccc(O)cc1)N1[C@H](c3ccccc3)[C@H](c3ccccc3)OC(=O)[C@H]1[C@@H]2C(N)=O	1.33	0.407	0.654	-0.626 (inactive)	0.173	0.169	-0.709	-0.0665	-0.282	0.907
Cc1ccc(S[C@]2(C(=O)NCC(C)C)CC(=O)N(Cc3ccccc3)[C@@H]2c2ccc(CO)cc2I)cc1	1.52	0.0143	0.388	-0.531 (inactive)	0.417	0.441	0.287	0.75	0.149	0.975
COCCOC(=O)N1C(=O)[C@@]2(c3cc(C#CCC(C(=O)OC)C(=O)OC)ccc31)[C@H](c1ccc(O)cc1)N1[C@H](c3ccccc3)[C@H](c3ccccc3)OC(=O)[C@H]1[C@@H]2C(N)=O	0.224	0.36	0.461	-1.06 (inactive)	0.833	1.06	0.212	0.825	0.417	0.626
COC(=O)C(CC#Cc1ccc2c(c1)[C@]1(C(=O)N2)[C@H](C(=O)NC[C@H](O)c2ccccc2)[C@H]2C(=O)O[C@H](c3ccccc3)[C@H](c3ccccc3)N2[C@@H]1c1ccc(OCCO)cc1)C(=O)OC	1.71	1.61	0.0724	0.0839 (inactive)	1.3	1.3	0.767	1.46	1.14	1.21
C=C(COC)/C(=C/C[C@H](OC(=O)c1ccncc1)c1cccc(OCCO)c1)c1cc(C(=O)OC)ccc1OC	0.901	-0.0771	0.195	-0.147 (inactive)	0.837	-0.208	-0.353	0.0001	-0.0833	0.533
COC(=O)c1c(CC[C@@H](CO)NC(=O)N[C@@H](Cc2ccccc2)Cn2cc(C3(O)CCCCC3)nn2)oc(C(C)=O)c1C(=O)OC	0.893	-0.27	-0.328	-2.62 (inactive)	1.31	0.819	0.346	0.873	0.514	0.382
CCCCCCc1nc(CCCc2cc3c(c(CCCCCC)n2)[Si](C(C)C)(C(C)C)OC3)cc2c1[Si](C(C)C)(C(C)C)OC2	-0.432	-0.33	-0.138	0.775 (inactive)	-0.408	-0.242	-0.0687	-0.176	0.279	1.49
[N-]=[N+]=NCc1ccccc1[C@@H]1OC(c2ccc(OCCCO)cc2)=N[C@]1(Cc1ccccc1)C(=O)N1CCCCC1	1.36	0.792	0.63	-0.276 (inactive)	1.32	1.18	-0.167	0.584	0.118	0.407
CC(=CC1CCCCC1)[C@@H](NC(=O)c1ccc(C(F)(F)F)cc1)c1ccc(-c2ccccc2)cc1	-0.0411	0.41	0.848	-0.423 (inactive)	-0.394	-0.988	-0.365	0.138	-0.0349	1.03
CCCNC(=O)[C@@]1(c2ccc([N+](=O)[O-])cc2)CC(=O)N(CC23CC4CC(CC(C4)C2)C3)[C@@H]1c1ccc(CO)cc1	0.814	0.644	-0.0905	0.228 (inactive)	0.425	0.108	0.533	1.34	0.138	-0.247
N[C@@H](Cc1ccccc1)Cn1cc(-c2ccccc2)nn1	-0.334	0.552	0.932	-1.38 (inactive)	-0.232	-0.595	0.0157	0.0589	-0.328	0.458
C[N+](C)(C)CCCCCCNC(=O)[C@H]1C[C@H]2C(=O)N3CCC[C@H]3C(=O)N2[C@H]1c1ccc(O)cc1	1.07	-0.258	-0.201	-0.677 (inactive)	0.205	0.196	-0.278	0.196	0.744	1.03
CO[C@H]1O[C@H](CO)[C@@H](OC(=O)Nc2ccc(Oc3ccccc3)cc2)[C@H](OC(=O)Nc2ccccc2)[C@H]1OC(=O)Nc1ccccc1	1.5	0.636	0.766	0.511 (inactive)	1.35	1.33	0.24	1.2	0.113	0.185
COC(=O)[C@]1(Cc2ccccc2N=[N+]=[N-])N=C(c2ccc(OCCCO)cc2)O[C@@H]1c1ccccc1N=[N+]=[N-]	1.35	0.0046	0.191	-0.71 (inactive)	0.0833	-0.383	-0.049	0.488	-0.0862	0.755
CC(C)(C)OC(=O)CC[C@]1(C(=O)N2CCCCC2)N=C(c2ccc(OCCCO)cc2)O[C@H]1c1ccccc1N=[N+]=[N-]	0.668	0.639	0.869	-1.37 (inactive)	0.968	0.736	0.6	0.81	-0.135	1.34
NC(=O)NCC#Cc1ccc2c(c1)[C@]1(C(=O)N2)[C@H](C(=O)N2CCCCCCC2)[C@H]2C(=O)O[C@H](c3ccccc3)[C@H](c3ccccc3)N2[C@@H]1c1ccc(OCCO)cc1	1.2	2.11	1.36	-0.144 (inactive)	1.29	0.748	1.35	1.63	1.75	1.53
C=CCNC(=O)[C@@H]1[C@H]2C(=O)O[C@H](c3ccccc3)[C@H](c3ccccc3)N2[C@H](c2ccc(OCCO)cc2)[C@@]12C(=O)Nc1ccccc12	1.06	0.454	-0.0808	-0.0935 (inactive)	0.772	0.839	0.254	0.774	0.228	0.344
COCCOC(=O)N1C(=O)[C@@]2(c3cc(C#Cc4ccc(OC)cc4)ccc31)[C@H](C(=O)N1CCN(c3ncccn3)CC1)[C@H]1C(=O)O[C@H](c3ccccc3)[C@H](c3ccccc3)N1[C@@H]2c1ccc(O)cc1	-0.12	-0.138	0.0953	-0.772 (inactive)	-0.0132	-0.0617	-0.026	0.246	0.37	-0.0611
C[C@]1(C(=O)NCc2ccccc2)c2ccccc2C(=O)N(Cc2ccc(OC(F)(F)F)cc2)[C@H]1c1ccc(CO)cc1	0.0162	-0.098	0.663	-0.557 (inactive)	0.0259	0.0034	-0.535	0.115	-0.393	0.0615
CCOC(=O)C[C@H]1[C@H](OC(=O)Cc2ccc3c(c2)OCO3)[C@@H](NC(=O)c2ccc(-c3ccccc3)cc2)c2cc(OCCCO)ccc2N1C(=O)c1ccccc1	0.377	-0.0183	-0.228	-0.586 (inactive)	0.602	0.367	0.457	0.612	0.247	0.235
CCCCCCCCCCC(O)C1C=CC2C(=O)N(Cc3ccccc3)C(=O)C2N1n1cnnc1 (stereo not given)	0.724	0.897	0.739	-0.47 (inactive)	-0.262	0.08	-0.384	-0.351	-0.906	1.23
